Whole data set: some 16,000 sequences, median “rpm ratio (pull-down/input)” near 0.94, cut for the highest 2% near 1.7. The sample as a whole holds a higher share of the highest values than the screen did.
The sequences below were run against T1, MBP-FoxP1dN (Mus musculus, UniProt P58462 326-579) (assay: PD-seq (MBP pull-down with sequencing); 20 mM Tris-HCl pH 7.5, 100 mM NaCl, 1.5 mM MgCl2, 0.4 uM protein, 0.1 uM dsDNA library, 30 min, room temperature, amylose pull-down; high values mean tight binding). Settings: protein: recombinant; tags: His6-MBP; chain copies: 2; dsDNA, one strand shown.
T1 sequence: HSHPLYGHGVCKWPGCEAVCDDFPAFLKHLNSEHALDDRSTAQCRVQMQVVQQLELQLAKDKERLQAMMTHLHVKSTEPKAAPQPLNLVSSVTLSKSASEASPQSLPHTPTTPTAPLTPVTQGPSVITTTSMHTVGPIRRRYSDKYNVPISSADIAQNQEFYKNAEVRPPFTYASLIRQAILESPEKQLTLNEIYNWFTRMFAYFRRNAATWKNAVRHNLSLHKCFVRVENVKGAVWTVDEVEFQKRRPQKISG
Outline: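 Binding is the reads-per-million enrichment of pull-down relative to input, pooled across replicates. For this, 0.4 µM His6-MBP-tagged mouse FoxP3 or FoxP1 fragment lacking the N-terminus, made in E. coli, was incubated with 0.1 µM Klenow-filled double-stranded degenerate DNA library for 30 min at room temperature in Tris pH 7.5 buffer with NaCl and MgCl2. Complexes bound to amylose resin were washed three times before proteinase K released the DNA for PCR barcoding and Illumina sequencing.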

**Q.** For “GATGATTGTTCTCCCAGCTGATGAATTCACCTACTCGAGTAAACAAATTTTCCTAATCTTTCTGTTCAAGCGCCATCTAC”, which binding signal is on record?
**A.** 0.921 RPM ratio (pull-down/input)

**Q.** With “GATGATTGTTCTCCCAGCTGATGAATTCTGTACCTCGAGTAAACAAATTTTCCTAATCTTTCTGTTCAAGCGCCATCTAC” as the sequence, how does the binding signal read?
**A.** 0.846 RPM ratio (pull-down/input)

**Q.** “GATGATTGTTCTCCCAGCTGATGAATTTTTAATCTCGAGTAAACAAATTTTCCTAATCTTTCTGTTCAAGCGCCATCTAC” was tested. Which binding signal did it give?
**A.** 0.864 RPM ratio (pull-down/input)

**Q.** “GATGATTGTTCTCCCAGCTGATGAATTATTTAAATCGAGTAAACAAATTTTCCTAATCTTTCTGTTCAAGCGCCATCTAC” was tested. Which binding signal did it give?
**A.** 1.24 RPM ratio (pull-down/input)

**Q.** For “GATGATTGTTCTCCCAGCTGATGAATTCCCTCCATCGAGTAAACAAATTTTCCTAATCTTTCTGTTCAAGCGCCATCTAC”, which binding signal is on record?
**A.** 0.855 RPM ratio (pull-down/input)

**Q.** With “GATGATTGTTCTCCCAGCTGATGAATTATACCTCTCGAGTAAACAAATTTTCCTAATCTTTCTGTTCAAGCGCCATCTAC” as the sequence, how does the binding signal read?
**A.** 0.896 RPM ratio (pull-down/input)

**Q.** For “GATGATTGTTCTCCCAGCTGATGAATTACTGTTGTCGAGTAAACAAATTTTCCTAATCTTTCTGTTCAAGCGCCATCTAC”, which binding signal is on record?
**A.** 2.55 RPM ratio (pull-down/input)

**Q.** With “GATGATTGTTCTCCCAGCTGATGAATTGATTCACTCGAGTAAACAAATTTTCCTAATCTTTCTGTTCAAGCGCCATCTAC” as the sequence, how does the binding signal read?
**A.** 1.03 RPM ratio (pull-down/input)

**Q.** Which binding signal does the source give for “GATGATTGTTCTCCCAGCTGATGAATTCGTTCAATCGAGTAAACAAATTTTCCTAATCTTTCTGTTCAAGCGCCATCTAC” here?
**A.** 0.909 RPM ratio (pull-down/input)

**Q.** For “GATGATTGTTCTCCCAGCTGATGAATTATGTTGTTCGAGTAAACAAATTTTCCTAATCTTTCTGTTCAAGCGCCATCTAC”, which binding signal is on record?
**A.** 2.67 RPM ratio (pull-down/input)

**Q.** “GATGATTGTTCTCCCAGCTGATGAATTATGTCTGTCGAGTAAACAAATTTTCCTAATCTTTCTGTTCAAGCGCCATCTAC” was tested. Which binding signal did it give?
**A.** 0.913 RPM ratio (pull-down/input)

**Q.** For “GATGATTGTTCTCCCAGCTGATGAATTTGCAAAATCGAGTAAACAAATTTTCCTAATCTTTCTGTTCAAGCGCCATCTAC”, which binding signal is on record?
**A.** 1.13 RPM ratio (pull-down/input)

**Q.** Which binding signal does the source give for “GATGATTGTTCTCCCAGCTGATGAATTCGGCTCCTCGAGTAAACAAATTTTCCTAATCTTTCTGTTCAAGCGCCATCTAC” here?
**A.** 0.747 RPM ratio (pull-down/input)

**Q.** How did the binding signal turn out when “GATGATTGTTCTCCCAGCTGATGAATTTGTTTGATCGAGTAAACAAATTTTCCTAATCTTTCTGTTCAAGCGCCATCTAC” was run?
**A.** 1.47 RPM ratio (pull-down/input)

**Q.** With “GATGATTGTTCTCCCAGCTGATGAATTGTGTTGTTCGAGTAAACAAATTTTCCTAATCTTTCTGTTCAAGCGCCATCTAC” as the sequence, how does the binding signal read?
**A.** 2.69 RPM ratio (pull-down/input)

**Q.** How did the binding signal turn out when “GATGATTGTTCTCCCAGCTGATGAATTTTCTGTTTCGAGTAAACAAATTTTCCTAATCTTTCTGTTCAAGCGCCATCTAC” was run?
**A.** 0.977 RPM ratio (pull-down/input)

**Q.** How did the binding signal turn out when “GATGATTGTTCTCCCAGCTGATGAATTCATGTTTTCGAGTAAACAAATTTTCCTAATCTTTCTGTTCAAGCGCCATCTAC” was run?
**A.** 2.2 RPM ratio (pull-down/input)

**Q.** For “GATGATTGTTCTCCCAGCTGATGAATTTATTGTATCGAGTAAACAAATTTTCCTAATCTTTCTGTTCAAGCGCCATCTAC”, which binding signal is on record?
**A.** 1.6 RPM ratio (pull-down/input)

**Q.** Which binding signal does the source give for “GATGATTGTTCTCCCAGCTGATGAATTTTACGTTTCGAGTAAACAAATTTTCCTAATCTTTCTGTTCAAGCGCCATCTAC” here?
**A.** 0.852 RPM ratio (pull-down/input)

**Q.** For “GATGATTGTTCTCCCAGCTGATGAATTCACTCCCTCGAGTAAACAAATTTTCCTAATCTTTCTGTTCAAGCGCCATCTAC”, which binding signal is on record?
**A.** 0.792 RPM ratio (pull-down/input)

**Q.** “GATGATTGTTCTCCCAGCTGATGAATTGCGCCATTCGAGTAAACAAATTTTCCTAATCTTTCTGTTCAAGCGCCATCTAC” was tested. Which binding signal did it give?
**A.** 1.14 RPM ratio (pull-down/input)

**Q.** Which binding signal does the source give for “GATGATTGTTCTCCCAGCTGATGAATTTTAGCGCTCGAGTAAACAAATTTTCCTAATCTTTCTGTTCAAGCGCCATCTAC” here?
**A.** 0.826 RPM ratio (pull-down/input)

**Q.** Which binding signal does the source give for “GATGATTGTTCTCCCAGCTGATGAATTTATTCTGTCGAGTAAACAAATTTTCCTAATCTTTCTGTTCAAGCGCCATCTAC” here?
**A.** 1.12 RPM ratio (pull-down/input)

**Q.** How did the binding signal turn out when “GATGATTGTTCTCCCAGCTGATGAATTTTTAAGTTCGAGTAAACAAATTTTCCTAATCTTTCTGTTCAAGCGCCATCTAC” was run?
**A.** 0.97 RPM ratio (pull-down/input)

**Q.** For “GATGATTGTTCTCCCAGCTGATGAATTATGACTGTCGAGTAAACAAATTTTCCTAATCTTTCTGTTCAAGCGCCATCTAC”, which binding signal is on record?
**A.** 0.934 RPM ratio (pull-down/input)

**Q.** How did the binding signal turn out when “GATGATTGTTCTCCCAGCTGATGAATTCGATTGCTCGAGTAAACAAATTTTCCTAATCTTTCTGTTCAAGCGCCATCTAC” was run?
**A.** 0.842 RPM ratio (pull-down/input)

**Q.** How did the binding signal turn out when “GATGATTGTTCTCCCAGCTGATGAATTATTTATATCGAGTAAACAAATTTTCCTAATCTTTCTGTTCAAGCGCCATCTAC” was run?
**A.** 1.75 RPM ratio (pull-down/input)

**Q.** “GATGATTGTTCTCCCAGCTGATGAATTAGTGTTGTCGAGTAAACAAATTTTCCTAATCTTTCTGTTCAAGCGCCATCTAC” was tested. Which binding signal did it give?
**A.** 2.53 RPM ratio (pull-down/input)

**Q.** Which binding signal does the source give for “GATGATTGTTCTCCCAGCTGATGAATTCATGTTATCGAGTAAACAAATTTTCCTAATCTTTCTGTTCAAGCGCCATCTAC” here?
**A.** 1.78 RPM ratio (pull-down/input)

**Q.** How did the binding signal turn out when “GATGATTGTTCTCCCAGCTGATGAATTAAGGCGATCGAGTAAACAAATTTTCCTAATCTTTCTGTTCAAGCGCCATCTAC” was run?
**A.** 0.912 RPM ratio (pull-down/input)

**Q.** With “GATGATTGTTCTCCCAGCTGATGAATTTAGTTTTTCGAGTAAACAAATTTTCCTAATCTTTCTGTTCAAGCGCCATCTAC” as the sequence, how does the binding signal read?
**A.** 1.19 RPM ratio (pull-down/input)

**Q.** For “GATGATTGTTCTCCCAGCTGATGAATTCATCGTGTCGAGTAAACAAATTTTCCTAATCTTTCTGTTCAAGCGCCATCTAC”, which binding signal is on record?
**A.** 0.891 RPM ratio (pull-down/input)

**Q.** For “GATGATTGTTCTCCCAGCTGATGAATTTTCATATTCGAGTAAACAAATTTTCCTAATCTTTCTGTTCAAGCGCCATCTAC”, which binding signal is on record?
**A.** 1.06 RPM ratio (pull-down/input)

**Q.** With “GATGATTGTTCTCCCAGCTGATGAATTCTGTGTTTCGAGTAAACAAATTTTCCTAATCTTTCTGTTCAAGCGCCATCTAC” as the sequence, how does the binding signal read?
**A.** 1.14 RPM ratio (pull-down/input)

**Q.** “GATGATTGTTCTCCCAGCTGATGAATTAAACTAATCGAGTAAACAAATTTTCCTAATCTTTCTGTTCAAGCGCCATCTAC” was tested. Which binding signal did it give?
**A.** 1.09 RPM ratio (pull-down/input)

**Q.** Which binding signal does the source give for “GATGATTGTTCTCCCAGCTGATGAATTGTTGTTTTCGAGTAAACAAATTTTCCTAATCTTTCTGTTCAAGCGCCATCTAC” here?
**A.** 3.52 RPM ratio (pull-down/input)

**Q.** With “GATGATTGTTCTCCCAGCTGATGAATTAGCTCAGTCGAGTAAACAAATTTTCCTAATCTTTCTGTTCAAGCGCCATCTAC” as the sequence, how does the binding signal read?
**A.** 0.833 RPM ratio (pull-down/input)

**Q.** For “GATGATTGTTCTCCCAGCTGATGAATTACTGATGTCGAGTAAACAAATTTTCCTAATCTTTCTGTTCAAGCGCCATCTAC”, which binding signal is on record?
**A.** 1.37 RPM ratio (pull-down/input)

**Q.** How did the binding signal turn out when “GATGATTGTTCTCCCAGCTGATGAATTCTATTTTTCGAGTAAACAAATTTTCCTAATCTTTCTGTTCAAGCGCCATCTAC” was run?
**A.** 1.61 RPM ratio (pull-down/input)

**Q.** How did the binding signal turn out when “GATGATTGTTCTCCCAGCTGATGAATTACATATATCGAGTAAACAAATTTTCCTAATCTTTCTGTTCAAGCGCCATCTAC” was run?
**A.** 1.34 RPM ratio (pull-down/input)

**Q.** How did the binding signal turn out when “GATGATTGTTCTCCCAGCTGATGAATTTTACATATCGAGTAAACAAATTTTCCTAATCTTTCTGTTCAAGCGCCATCTAC” was run?
**A.** 0.97 RPM ratio (pull-down/input)

**Q.** How did the binding signal turn out when “GATGATTGTTCTCCCAGCTGATGAATTTCTTTATTCGAGTAAACAAATTTTCCTAATCTTTCTGTTCAAGCGCCATCTAC” was run?
**A.** 0.979 RPM ratio (pull-down/input)

Source: paper PMC12820563, “FoxP3 forms a head-to-head dimer in vivo and stabilizes its multimerization on adjacent microsatellites”
